Vc quorum ag: quorum light induction in luxS cqsA deficient V. cholerae; V. cholerae BH1578 lux reporter, luminescence, 6 h; activation, % at 18.7 µM; 350,000 tested, 0.16% active; AID 588436; in the data active = activation mostly above about 9.7%, no sharp cut-off
TcdB inh: inhibitors of Clostridioides difficile toxin B glycohydrolase. P18177. TcdB glycohydrolase enzymatic assay, plate reader. inhibition, % at 9.99 µM. 350,000 tested, 0.24% active; in the data active = inhibition above about 10%
Target sequence (P18177 whole entry, looked up): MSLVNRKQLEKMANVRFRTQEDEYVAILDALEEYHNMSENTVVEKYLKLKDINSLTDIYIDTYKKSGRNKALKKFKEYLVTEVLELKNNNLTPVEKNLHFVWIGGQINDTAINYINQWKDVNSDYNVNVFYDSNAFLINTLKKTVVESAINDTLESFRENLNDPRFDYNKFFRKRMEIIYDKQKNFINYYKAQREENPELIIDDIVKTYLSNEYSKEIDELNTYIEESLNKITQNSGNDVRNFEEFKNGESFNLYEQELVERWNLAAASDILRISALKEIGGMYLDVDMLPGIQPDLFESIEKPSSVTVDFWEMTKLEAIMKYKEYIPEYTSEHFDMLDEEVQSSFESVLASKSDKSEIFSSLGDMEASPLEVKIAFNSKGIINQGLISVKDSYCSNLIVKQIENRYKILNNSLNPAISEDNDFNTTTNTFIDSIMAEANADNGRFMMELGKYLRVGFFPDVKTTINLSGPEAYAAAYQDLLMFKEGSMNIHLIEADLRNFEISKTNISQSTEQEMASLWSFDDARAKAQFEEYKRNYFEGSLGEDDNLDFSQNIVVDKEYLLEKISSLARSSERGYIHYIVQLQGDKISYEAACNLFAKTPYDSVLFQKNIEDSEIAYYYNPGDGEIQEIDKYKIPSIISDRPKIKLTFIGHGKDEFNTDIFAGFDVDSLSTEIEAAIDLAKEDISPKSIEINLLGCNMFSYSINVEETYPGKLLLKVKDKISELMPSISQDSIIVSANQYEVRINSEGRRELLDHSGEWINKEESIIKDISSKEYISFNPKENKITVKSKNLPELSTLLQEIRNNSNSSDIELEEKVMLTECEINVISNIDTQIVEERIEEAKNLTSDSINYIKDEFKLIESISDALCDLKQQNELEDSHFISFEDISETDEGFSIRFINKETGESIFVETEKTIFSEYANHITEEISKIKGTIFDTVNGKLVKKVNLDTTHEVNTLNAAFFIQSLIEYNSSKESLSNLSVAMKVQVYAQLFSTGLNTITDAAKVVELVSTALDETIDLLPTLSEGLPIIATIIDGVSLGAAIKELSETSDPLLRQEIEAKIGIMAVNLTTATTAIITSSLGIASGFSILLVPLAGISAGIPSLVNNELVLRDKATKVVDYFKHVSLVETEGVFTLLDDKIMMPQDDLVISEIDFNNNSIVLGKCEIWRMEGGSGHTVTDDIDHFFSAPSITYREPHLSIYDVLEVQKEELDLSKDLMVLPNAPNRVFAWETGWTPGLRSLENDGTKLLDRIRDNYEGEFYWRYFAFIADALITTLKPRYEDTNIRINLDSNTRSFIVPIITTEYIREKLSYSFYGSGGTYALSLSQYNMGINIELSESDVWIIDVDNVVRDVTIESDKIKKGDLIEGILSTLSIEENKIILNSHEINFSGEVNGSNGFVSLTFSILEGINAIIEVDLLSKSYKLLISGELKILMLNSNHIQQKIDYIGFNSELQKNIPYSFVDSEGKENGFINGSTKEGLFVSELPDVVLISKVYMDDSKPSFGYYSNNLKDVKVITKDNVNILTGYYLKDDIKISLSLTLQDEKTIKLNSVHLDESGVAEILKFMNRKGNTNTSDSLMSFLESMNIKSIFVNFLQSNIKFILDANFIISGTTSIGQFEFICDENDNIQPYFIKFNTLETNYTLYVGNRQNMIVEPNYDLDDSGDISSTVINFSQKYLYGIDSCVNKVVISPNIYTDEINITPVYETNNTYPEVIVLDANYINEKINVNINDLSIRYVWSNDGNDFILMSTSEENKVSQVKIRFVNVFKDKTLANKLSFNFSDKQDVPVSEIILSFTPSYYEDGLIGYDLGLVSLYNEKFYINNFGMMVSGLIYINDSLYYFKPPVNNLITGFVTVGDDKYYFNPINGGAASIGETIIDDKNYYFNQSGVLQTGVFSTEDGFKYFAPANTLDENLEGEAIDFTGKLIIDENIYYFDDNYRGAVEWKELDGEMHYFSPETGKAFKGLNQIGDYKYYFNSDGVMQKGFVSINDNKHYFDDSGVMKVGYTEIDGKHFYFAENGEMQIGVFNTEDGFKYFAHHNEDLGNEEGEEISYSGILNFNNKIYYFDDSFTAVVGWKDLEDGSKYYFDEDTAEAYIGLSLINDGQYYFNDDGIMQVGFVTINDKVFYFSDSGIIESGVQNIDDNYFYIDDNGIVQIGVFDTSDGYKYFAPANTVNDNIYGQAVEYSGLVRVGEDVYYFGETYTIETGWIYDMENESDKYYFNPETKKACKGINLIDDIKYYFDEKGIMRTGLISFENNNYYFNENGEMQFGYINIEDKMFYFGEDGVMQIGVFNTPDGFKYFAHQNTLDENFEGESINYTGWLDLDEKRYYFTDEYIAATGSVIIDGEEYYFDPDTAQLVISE
CCHFV vOTU inh: blocks the CCHF virus ovarian tumor domain protease; AID 651958; inhibition, % at 11.5 µM; 370,000 tested, 0.55% active; CCHFV vOTU protease, Pep-AMC fluorescence; in the data active = inhibition above about 30%; note: 0% = vehicle wells with enzyme and 100% = no enzyme wells
PrPC surface inh: inhibitors of human cell surface prion protein PrPC; 370,000 tested, 0.43% active; P04156; inhibition, % at 13.8 µM; TR-FRET read-out; AID 720596; in the data active = inhibition above about 24%; note: 0% = median of the test wells and 100% = reference compound wells
DUSP3 inh: inhibitors of human VHR1 phosphatase (DUSP3). AID 1654. P51452. inhibition, % at 13.3 µM. 290,000 tested, 0.52% active. recombinant VHR phosphatase, pNPP absorbance; in the data active = inhibition above about 50%
SSB-PriA inh: inhibitors of Klebsiella pneumoniae PriA binding to SSB C-terminal tail; inhibition, % at 33 µM; AlphaScreen SSBct-PriA binding, biotinylated peptide; 430,000 tested, 0.6% active; in the data active = inhibition mostly above about 37%, no sharp cut-off; inactive = mostly below about 20%;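 note: plate controls were negative control peptide for no effect and reference peptide for full effect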
* = called active by the depositor; ! = not confirmed by another sample. Sampled rows, rich in hits. Any-hit rate of the full collection: about 1.5%.

COc1cc2nc(N(CCCN(C)C)C(=O)c3ccc(C(=O)c4ccccc4)cc3)sc2cc1OC was read as Vc quorum ag -2.3, TcdB inh 0.5, CCHFV vOTU inh 11.7, PrPC surface inh -6.9 and SSB-PriA inh 37.0*!.
Screening C[C@@H]1CN([C@@H](C)CO)C(=O)c2cc(NC(=O)c3ccccc3)ccc2O[C@@H](C)CCCCO[C@@H]1CN(C)Cc1ccc(C(F)(F)F)cc1 returned Vc quorum ag 2.4, TcdB inh 1.2, CCHFV vOTU inh 42.3* and PrPC surface inh 6.0.
`O=[N+]([O-])c1ccc(N2CCN(C(=S)Nc3cccc(F)c3)CC2)cc1` gave Vc quorum ag inactive, TcdB inh 0.3, CCHFV vOTU inh 22.2, PrPC surface inh -7.3, DUSP3 inh 50.3* and SSB-PriA inh -1.8.
Screening CN1C(=O)[C@@H]2[C@H](C1=O)[C@@H]1C(=O)Nc3ccccc3C(=O)N1[C@@H]2c1ccc(F)cc1 returned Vc quorum ag -0.4, TcdB inh 0.3, CCHFV vOTU inh -1.9, PrPC surface inh -2.0, DUSP3 inh 1.1 and SSB-PriA inh 1.1.
O=C(COc1coc(CN2CCN(c3ccccc3)CC2)cc1=O)Nc1ccc(F)cc1 was read as Vc quorum ag -1.4, TcdB inh 0.9, CCHFV vOTU inh 0.4, PrPC surface inh 4.7 and SSB-PriA inh 45.6*.
`CCOc1ccc(NS(=O)(=O)c2ccc(N)cc2)cc1` gave Vc quorum ag -3.8, CCHFV vOTU inh 10.4, PrPC surface inh 4.4, DUSP3 inh -5.8 and SSB-PriA inh -9.5.
`CCOC(=O)c1cn[nH]c1S(=O)(=O)N1CCN(c2cccc(OC)c2)CC1` gave SSB-PriA inh -7.0.
`CCCn1c(N)c(C(=O)COC(=O)c2cccc(S(=O)(=O)N3CCOCC3)c2)c(=O)[nH]c1=O` gave Vc quorum ag inactive, TcdB inh 13.4*, CCHFV vOTU inh 18.8, PrPC surface inh -6.5 and SSB-PriA inh -6.9.
O=C(CS(=O)(=O)c1ccc(F)cc1)Nc1ccc(Br)cc1C(=O)c1ccccc1 was read as SSB-PriA inh -9.0.
Screening CCOc1ccccc1C(=O)NCCn1ccnc1-c1ncccn1 returned SSB-PriA inh 55.0*.
CC(=O)OC(COc1ccc(N(C)C(C)=O)cc1)Cn1c2ccccc2c2ccccc21 (stereo not drawn) was read as SSB-PriA inh 7.0.
For O=C(NC1CCCCC1)C(C1CC1)N1CCc2ccccc2C1 (stereo not drawn) the results were TcdB inh 0.4, CCHFV vOTU inh -2.8 and PrPC surface inh -2.0.
For O=C(Cc1ccccc1)NNC(=O)Nc1ccc(Cl)c(Cl)c1 the results were Vc quorum ag -0.3, TcdB inh 0.9, CCHFV vOTU inh 3.3, PrPC surface inh 2.0, DUSP3 inh 4.1 and SSB-PriA inh 0.1.
Screening O=C(Nc1nc2c(s1)CCCC2)c1ccc(F)c(F)c1 returned SSB-PriA inh -12.0.
O=C(NCc1nn(C2CCCC2)c(=O)c2ccccc12)c1ccc(F)cc1F was read as SSB-PriA inh -13.0.
For CC1CN(C2CCCCC2)C(=S)NC1=O (stereo not drawn) the results were Vc quorum ag 39.1*, TcdB inh 0.2, CCHFV vOTU inh 10.3, PrPC surface inh -7.3 and SSB-PriA inh -9.0.
CC(=NNC(=S)N1CCC1)c1ccccn1 was read as Vc quorum ag inactive, TcdB inh -1.9, CCHFV vOTU inh 5.9, PrPC surface inh 14.3 and SSB-PriA inh 72.0*.
`C=CCOc1ccc(C(O)=C2C(=O)C(=O)N(CCN(C)C)C2c2cccs2)cc1` (stereo not drawn) gave SSB-PriA inh -6.3.
Screening O=C(CSc1cccc2cccnc12)c1ccc(-c2ccccc2)cc1 returned SSB-PriA inh 32.6.
`O=C(Nc1nnc(Cc2cccs2)o1)c1ccc(Cl)s1` gave SSB-PriA inh 35.0*.
Screening C=CCOc1cccc(CNc2ccc3[nH]c(=O)[nH]c3c2)c1 returned Vc quorum ag 7.5, TcdB inh 23.9*, CCHFV vOTU inh -1.0, PrPC surface inh 5.1, DUSP3 inh 6.9 and SSB-PriA inh 22.1.
COc1ccccc1NC(=O)NCC1CCN(c2ccncc2)CC1 was read as SSB-PriA inh -2.0.
For CC(C)COC(=O)C(C)Nc1n[nH]c(=S)[nH]c1=O (stereo not drawn) the results were Vc quorum ag active, TcdB inh 0.3, CCHFV vOTU inh 3.0, PrPC surface inh 4.9, DUSP3 inh 21.7 and SSB-PriA inh -1.1.
For COc1ccc(N2CCN(C(=O)c3nn(C)c4c3CS(=O)(=O)c3ccccc3-4)CC2)cc1 the results were Vc quorum ag inactive, TcdB inh 0.1, CCHFV vOTU inh -3.6, PrPC surface inh 1.6, DUSP3 inh -3.6 and SSB-PriA inh -3.5.
For O=C(Nc1ccc(OCc2ccccc2)cc1)Nc1cccc([N+](=O)[O-])c1 the results were SSB-PriA inh 19.0.
For COc1cnc(-c2ccccn2)nc1Oc1ccccc1 the results were Vc quorum ag inactive, TcdB inh -0.1, CCHFV vOTU inh -3.2, PrPC surface inh -2.9, DUSP3 inh 11.9 and SSB-PriA inh 64.0*.
Screening CCCN1CCCc2cc(CCNS(=O)(=O)CC(C)C)ccc21 returned SSB-PriA inh 74.0*.
`CCOc1ccc(-c2ccc(N3CCN(C(=O)c4ccncc4)CC3)nn2)cc1` gave SSB-PriA inh -7.0.
`NNc1nc(-c2ccccc2)cc(-c2ccccc2)n1` gave Vc quorum ag -0.3, TcdB inh -0.2, CCHFV vOTU inh 7.5, PrPC surface inh 8.8, DUSP3 inh -3.6 and SSB-PriA inh 0.7.
`CS(=O)(=O)N1CCC(C(=O)NCc2cccnc2-c2ccsc2)CC1` gave SSB-PriA inh -7.0.
Cc1ccc(/C=C/S(=O)(=O)N2CCN(c3ccc4nncn4n3)CC2)cc1 was read as SSB-PriA inh -2.0.
C/C(=N\OCC(=O)N/N=C/c1ccccc1O)c1cccs1 was read as Vc quorum ag 33.3*, CCHFV vOTU inh -8.6, PrPC surface inh -1.6 and DUSP3 inh -24.8.
Clc1ccc(-c2noc(-c3ccc(CSc4ccccc4)o3)n2)cc1 was read as SSB-PriA inh 81.0*.
Screening CCOc1ccc(/C=C/C(=O)Oc2ccccc2)cc1 returned Vc quorum ag inactive, TcdB inh -0.9, CCHFV vOTU inh -7.2, PrPC surface inh -4.3, DUSP3 inh 52.0* and SSB-PriA inh -21.3.
For CC(C)CNS(=O)(=O)c1ccc2nc(NC(=O)c3ccccn3)sc2c1 the results were SSB-PriA inh 96.0*.
Screening CC(Oc1ccc(C#N)cc1)C(=O)Nc1nc(-c2ccccn2)cs1 (stereo not drawn) returned SSB-PriA inh 109.0*.
O=C(NCCCn1ccnc1)C(=O)NCC1OCCCN1S(=O)(=O)c1cccs1 (stereo not drawn) was read as SSB-PriA inh 11.0.
